Results filed as inconclusive are left out. Calls of active or inactive are those of the source. Calls follow the shape of the dose curve; as a rule, active = well fitted inhibition curve with a large enough effect; inconclusive = small, poorly fitted or top-dose-only effect; inactive = flat fitted curve, though single readings scatter.
Tests used:
[1] = test system: CRL-7250; test: Cytotoxic Profiling of Annotated Libraries Using Quantitative High-Throughput Screening (AID 1296008); details: Five cell lines viability, CellTiter-Glo ATP luminescence, 48-72 h; max response: active compounds read low; also: potency is read from the fitted curve at half-maximal effect
Method in brief: (§1)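 Compounds were pin-transferred onto cells and incubated 48 or 72 hr at 37 degree Celsius, 95% humidity. CellTiter-Glo was added, plates sat 10 min at room temperature, then ATP-coupled luminescence was imaged as the viability read-out.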

[2] = test system: HEK293; test: as above; details: Five cell lines viability, CellTiter-Glo ATP luminescence, 48-72 h; max response: active compounds read low
Method in brief: as §1

[3] = test system: HaCat; test: as above; details: Five cell lines viability, CellTiter-Glo ATP luminescence, 48-72 h; max response: active compounds read low
Method in brief: as §1

[4] = test system: NIH3T3; test: as above; details: Five cell lines viability, CellTiter-Glo ATP luminescence, 48-72 h; max response: active compounds read low
Method in brief: as §1

[5] = test system: HACAT; test: qHTS assay to identify novel small-molecules to repurpose for Merkel cell carcinoma treatment (AID 1296009); details: MCC and control cell lines, CellTiter-Glo viability, 72 h; at 44.8 µM (top of the series) unless noted
Method in brief: (§2)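 Luminescence from CellTiter-Glo, read 10 min after addition at room temperature, reported viability following a 72 hr, 37 degree celsius treatment with NPC or MIPE compounds in titration; values normalized to plate controls.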

[6] = test system: MCC-13; test: as above; details: MCC and control cell lines, CellTiter-Glo viability, 72 h; series mostly up to 46 µM
Method in brief: as §2

[7] = test system: MCC-26; test: as above; details: MCC and control cell lines, CellTiter-Glo viability, 72 h; series mostly up to 46 µM
Method in brief: as §2

[8] = test system: HEK293T; test: as above; details: MCC and control cell lines, CellTiter-Glo viability, 72 h; at 44.8 µM (top of the series) unless noted
Method in brief: as §2
% is scaled to controls: 0 for no effect and ±100 for the full control effect.
Also: nearly all actives have a fitted effect of over 60% in size.

Cc1cnc(NS(=O)(=O)c2ccc(N)cc2)nc1
inactive: outcome [1] | max response [2] -11.8% | outcome [3] | max response [4] 2.98% | outcome [5] | Potency [6] | Potency [7]

COc1ccccc1N1CCN(CC(O)COc2cc(OC)c(OC)c(OC)c2)CC1 (configuration not stated)
inactive: outcome [1] | max response [2] 2.4% | outcome [3] | max response [4] -5.07% | outcome [5] | Potency [6]

Nc1c(I)cc(I)c(C(=O)N(CCC(=O)O)c2ccccc2)c1I
inactive: max response [1] 1.19% | max response [2] -0.316% | outcome [3] | max response [4] 0.521% | outcome [5] | Potency [6] | Potency [7]

COCCOCC(OC)OC
inactive: max response [1] -5.92% | max response [2] -49.7% | outcome [3] | max response [4] 1.4% | outcome [5] | Potency [6]

CC(C)OP(=O)(CP(=O)(OC(C)C)OC(C)C)OC(C)C
inactive: max response [1] -7.87% | max response [2] -0.755% | outcome [3] | max response [4] -2.18% | outcome [5] | Potency [6] | Potency [7]

Cc1oc(=O)oc1COC(=O)[C@@H]1N2C(=O)[C@@H](NC(=O)[C@H](N)c3ccccc3)[C@H]2SC1(C)C
inactive: max response [1] -5.05% | max response [2] -0.753% | outcome [3] | max response [4] -3.48% | outcome [5] | Potency [6]

Cc1ccc(C(=O)Oc2ccc(C(O)CNC(C)(C)C)cc2OC(=O)c2ccc(C)cc2)cc1 (configuration not stated)
inactive: max response [1] -6.97% | max response [2] 1.15% | outcome [3] | outcome [4] | outcome [5] | Potency [6] | Potency [7]

CC(=O)N(CC(O)CO)c1c(I)c(C(=O)NCCO)c(I)c(C(=O)NCC(O)CO)c1I (configuration not stated)
inactive: max response [1] -7.11% | max response [2] 2.15% | outcome [3] | outcome [4] | outcome [5] | Potency [6] | Potency [7]

Cc1cccc(C)c1NC(=O)c1ccc(N)cc1
inactive: max response [1] -0.144% | max response [2] -2.32% | outcome [3] | outcome [4] | outcome [5] | Potency [6] | Potency [7]

Cc1ccc(-c2ccccc2C#N)cc1
inactive: max response [1] 2.16% | outcome [2] | outcome [3] | max response [4] 3.01% | outcome [5] | outcome [8] | Potency [6] | Potency [7]

CCN(CC)C(=O)C1CN2CCc3cc(OC)c(OC)cc3C2CC1OC(C)=O (configuration not stated)
inactive: max response [1] -9.43% | outcome [2] | outcome [3] | max response [4] -5.34% | outcome [5] | outcome [8] | Potency [6] | Potency [7]

O=C(O)c1ccc(OCCN2CCCCC2)cc1
inactive: max response [1] 4.52% | max response [2] -3.98% | outcome [3] | max response [4] 1.34% | outcome [5] | Potency [6]

CCOC(=O)C(O)c1ccccc1 (configuration not stated)
inactive: outcome [1] | outcome [2] | outcome [3] | max response [4] 0.37% | outcome [5] | outcome [8] | Potency [6] | Potency [7]

Oc1ccc(CCNCCCCCCNCCc2ccccc2)cc1O
inactive: max response [1] -8.57% | outcome [3] | max response [4] -5.45% | outcome [5] | Potency [6] | Potency [7]
active: Potency [2] 23.7 µM

C/C(=N/NC(=O)c1ccncc1)C(=O)O
inactive: max response [1] 0.746% | max response [2] 2.14% | outcome [3] | max response [4] 0.247% | outcome [5] | Potency [6] | Potency [7]

CO/N=C(\C(=O)O)c1csc(NC(=O)CCl)n1
inactive: outcome [1] | max response [2] -4.55% | outcome [3] | outcome [4] | outcome [5] | Potency [6] | Potency [7]

Cc1cccc(OCC(O)CNC(C)(C)C)c1C (configuration not stated)
inactive: max response [1] -7.39% | max response [2] -11.8% | outcome [3] | max response [4] 0.115% | outcome [5] | Potency [6] | Potency [7]

COC(=O)c1cc(S(N)(=O)=O)ccc1OC
inactive: max response [1] -27.4% | max response [2] 4.21% | outcome [3] | outcome [4] | outcome [5] | Potency [6] | Potency [7]

CCCCCCOC(=O)NC(=N)c1ccc(NCc2nc3cc(C(=O)N(CCC(=O)OCC)c4ccccn4)ccc3n2C)cc1
active: Potency [2] 10.6 µM
inactive: max response [1] 2.91% | outcome [3] | max response [4] 1.24% | outcome [5] | Potency [6] | Potency [7]

Nc1ccc([N+](=O)[O-])c(C(F)(F)F)c1
inactive: max response [1] 1.39% | max response [2] 4.93% | outcome [3] | max response [4] 0.447% | outcome [5] | Potency [6] | Potency [7]

CC(=O)N(c1onc(C)c1C)S(=O)(=O)c1ccc(N)cc1
inactive: max response [1] -16.4% | max response [2] 4.9% | outcome [3] | max response [4] -5.11% | outcome [5] | Potency [6] | Potency [7]

O=C1CC2(CCCC2)CC(=O)N1
inactive: max response [1] -7.34% | max response [2] 4.63% | outcome [3] | outcome [4] | outcome [5] | Potency [6] | Potency [7]

CCCCC(CC)CNC(=O)CC(C)OC(=O)CCC(=O)O (configuration not stated)
inactive: max response [1] -4.08% | max response [2] 1.54% | outcome [3] | max response [4] -1.58% | outcome [5] | Potency [6]

O=C(O)c1cn(C2CC2)c2cc(Cl)c(F)cc2c1=O
inactive: outcome [1] | max response [2] -5.06% | outcome [3] | outcome [4] | outcome [5] | Potency [6] | Potency [7]

CC(C)(C)c1cc(C=O)cc(C(C)(C)C)c1O
inactive: max response [1] 4.77% | max response [2] 3.28% | outcome [3] | max response [4] 1.57% | outcome [5] | Potency [6] | Potency [7]

N#CC1(c2ccc(F)cc2)CCC(=O)CC1
inactive: max response [1] -2.26% | max response [2] -11.6% | outcome [3] | outcome [4] | outcome [5] | Potency [6] | Potency [7]

Cc1coc2ccccc2c1=O
inactive: max response [1] -0.524% | max response [2] 3.92% | outcome [3] | outcome [4] | outcome [5] | Potency [6] | Potency [7]

CCCCCCn1c(=O)c2c(ncn2C)n(C)c1=O
inactive: outcome [1] | max response [2] -1.62% | outcome [3] | max response [4] 1.26% | outcome [5] | Potency [6] | Potency [7]

O=C(CCCl)NCc1ccccc1
inactive: max response [1] -8.2% | max response [2] -4.62% | outcome [3] | outcome [4] | outcome [5] | Potency [6] | Potency [7]

CC(C)C(=O)Nc1cccc(C(F)(F)F)c1
inactive: max response [1] 3.59% | max response [2] 3.73% | outcome [3] | max response [4] 2.63% | outcome [5] | Potency [6] | Potency [7]

O=C1CCCc2c(O)cccc21
inactive: max response [1] -3.71% | max response [2] -4.98% | outcome [3] | max response [4] -15.1% | outcome [5] | Potency [6] | Potency [7]

Cc1onc(-c2ccccc2)c1C(=O)Cl
inactive: max response [1] -2.71% | max response [2] 0.397% | outcome [3] | max response [4] 4.1% | outcome [5] | Potency [6] | Potency [7]
